Test results from PubChem BioAssay AID2284375 (EPA ToxCast).
Results filed as inconclusive are left out. Calls of active or inactive are those of the source. The calls were made as follows: active = hit-call score of the fitted dose curve at least 0.9, where 1 is the maximum; inconclusive = response in the unintended direction; inactive = score below 0.9.

Target: Estrogen receptor (Homo sapiens) (UniProt P03372)
Experiment: ERF_US_NR_hESR1: Eurofins (ERF) Nuclear Receptor (NR) Cell Based Protein-Protein Interaction LeadHunter Assay for human Estrogen Receptor alpha (ERa) Agonism
Procedure: ERF_US_NR_hESR1 is a cell-based, single-readout assay that uses extracted gene-proteins in a cell-line assay. Measurements were taken 5 hours after chemical dosing in a 384-well plate. See ERalpha Human Estrogen NHR Cell Based Agonist Protein-Protein Interaction Assay, DiscoverX.ERF_US_NR_hESR1 is an assay component calculated from the ERF_US_NR_hESR1 assay. It is designed to […].Data from the assay component ERF_US_NR_hESR1 was analyzed at the assay endpoint, ERF_US_NR_hESR1, in the positive analysis fitting direction relative to DMSO as the negative control and baseline of activity. Using a type of binding reporter, gain-of-signal activity can be used to understand changes in binding as they relate to gene ESR1. To generalize the intended target to other relatable targets, this assay endpoint is annotated to the nuclear receptor intended target family, where the subfamily is steroid.
Cells were seeded in a total volume of 20 uL into white walled, 384-well microplates and incubated at 37C overnight prior to testing. Briefly, intermediate dilution of sample stocks was performed to generate 5X sample in assay buffer. 5 uL of 5X sample was added to cells and incubated at37C for 300 minutes. Final assay vehicle concentration was 1%. The results are expressed as a percent efficacy of the control ligand.

Estrogen receptor (Homo sapiens), sequence (P03372 whole entry, looked up): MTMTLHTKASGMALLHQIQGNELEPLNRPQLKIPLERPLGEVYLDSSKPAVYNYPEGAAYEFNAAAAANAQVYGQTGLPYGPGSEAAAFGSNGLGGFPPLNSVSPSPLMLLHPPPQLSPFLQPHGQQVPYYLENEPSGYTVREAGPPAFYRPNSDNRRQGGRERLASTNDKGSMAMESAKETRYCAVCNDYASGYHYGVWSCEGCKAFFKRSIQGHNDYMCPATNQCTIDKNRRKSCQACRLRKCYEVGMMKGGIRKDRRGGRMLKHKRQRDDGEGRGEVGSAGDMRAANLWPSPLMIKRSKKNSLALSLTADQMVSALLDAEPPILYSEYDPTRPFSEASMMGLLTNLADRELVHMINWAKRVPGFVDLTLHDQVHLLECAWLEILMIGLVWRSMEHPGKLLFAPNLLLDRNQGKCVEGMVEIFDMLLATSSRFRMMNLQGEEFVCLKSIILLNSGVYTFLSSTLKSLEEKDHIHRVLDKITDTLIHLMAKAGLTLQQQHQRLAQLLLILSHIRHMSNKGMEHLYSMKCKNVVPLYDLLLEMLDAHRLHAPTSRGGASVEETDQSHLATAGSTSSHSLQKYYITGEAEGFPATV

Question: `OCCC(F)(F)C(F)(F)C(F)(F)C(F)(F)C(F)(F)C(F)(F)C(F)(F)C(F)(F)F` was tested. Which outcome did it give?
Answer: inactive

Question: How did the AC50 turn out when `OCC(F)(F)C(F)(F)C(F)(F)C(F)(F)C(F)(F)C(F)(F)CO` was run?
Answer: 25.3 µM (active)

Question: With `OCCC(F)(F)C(F)(F)C(F)(F)C(F)(F)C(F)(F)C(F)(F)F` as the compound, how does the outcome read?
Answer: inactive

Question: `FC(F)(I)C(F)(F)C(F)(F)C(F)(F)C(F)(F)C(F)(F)I` was tested. Which AC50 did it give?
Answer: 12.1 µM (active)

Question: How did the outcome turn out when `NC(=O)C(F)(F)C(F)(F)C(F)(F)C(F)(F)C(F)(F)C(F)(F)C(F)(F)F` was run?
Answer: inactive

Question: How did the outcome turn out when `N=C(N)C(F)(F)C(F)(F)C(F)(F)C(F)(F)C(F)(F)C(F)(F)C(F)(F)F` was run?
Answer: inactive

Question: For `OCC(F)(F)C(F)(F)C(F)(F)C(F)(F)C(F)(F)C(F)(F)C(F)(F)C(F)(F)CO`, which AC50 is on record?
Answer: 17.1 µM (active)

Question: Which outcome does the source give for `FC(F)(I)C(F)(F)C(F)(F)C(F)(F)I` here?
Answer: inactive

Question: How did the outcome turn out when `O=C(O)C(F)(OC(F)(F)C(F)(OC(F)(F)C(F)(F)C(F)(F)F)C(F)(F)F)C(F)(F)F` (stereo not drawn) was run?
Answer: inactive

Question: How did the outcome turn out when `FC(F)(F)C(F)(F)C(F)(F)C(F)(F)C(F)(F)C(F)(F)I` was run?
Answer: inactive

Question: Which outcome does the source give for `C=CC(=O)OCC(F)(F)C(F)(F)C(F)(F)C(F)(F)C(F)(F)C(F)(F)C(F)(F)C(F)F` here?
Answer: inactive

Question: `O=P(O)(O)OCCC(F)(F)C(F)(F)C(F)(F)C(F)(F)C(F)(F)C(F)(F)F` was tested. Which outcome did it give?
Answer: inactive

Question: How did the outcome turn out when `FC(F)(F)C(F)(F)C(F)(F)C(F)(F)CCI` was run?
Answer: inactive
